Screening data from PubChem BioAssay.
This is a sample that favours compounds with a hit; in the whole collection about 2.4% have one here.
Pol iota inh – blocks human DNA polymerase iota activity; Potency, µM (highest dose often 115 µM), usual class: inhibitors; 390,000 compounds, 1% hits; Q9UNA4; AID 588590; Pol iota fluorescent replication assay, 10 min
Target sequence (Q9UNA4 whole entry, looked up): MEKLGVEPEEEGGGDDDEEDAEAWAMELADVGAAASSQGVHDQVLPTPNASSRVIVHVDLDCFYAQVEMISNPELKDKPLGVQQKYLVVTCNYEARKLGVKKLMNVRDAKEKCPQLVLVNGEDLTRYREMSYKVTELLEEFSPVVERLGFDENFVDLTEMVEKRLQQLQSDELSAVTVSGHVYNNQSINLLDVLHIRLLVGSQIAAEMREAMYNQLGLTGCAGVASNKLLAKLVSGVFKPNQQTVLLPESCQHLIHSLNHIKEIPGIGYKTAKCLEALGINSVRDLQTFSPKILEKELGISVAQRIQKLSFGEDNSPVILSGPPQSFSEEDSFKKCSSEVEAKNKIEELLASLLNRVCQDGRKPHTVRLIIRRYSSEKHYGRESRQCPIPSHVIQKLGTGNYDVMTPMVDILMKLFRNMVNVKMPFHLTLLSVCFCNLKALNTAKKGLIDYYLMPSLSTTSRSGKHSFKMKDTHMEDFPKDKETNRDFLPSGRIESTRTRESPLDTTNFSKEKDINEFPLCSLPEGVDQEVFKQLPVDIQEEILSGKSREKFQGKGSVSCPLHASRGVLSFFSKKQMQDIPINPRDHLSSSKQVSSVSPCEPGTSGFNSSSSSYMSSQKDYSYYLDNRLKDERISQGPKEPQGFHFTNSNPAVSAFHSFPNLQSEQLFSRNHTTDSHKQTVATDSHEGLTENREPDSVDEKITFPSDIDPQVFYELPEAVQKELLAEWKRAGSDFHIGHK
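Pol iota at 10 nM preincubated 15 min with compounds at room temperature; reaction started with fluorescent substrate, 50 nM final. Fluorescence read kinetically at 0 and 10 min; buffer-only wells as negative control.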
Pol eta inh – DNA polymerase eta (human) inhibition. Q9Y253. recombinant Pol eta, fluorescent DNA replication assay. Potency, µM (top dose mostly 114 µM), hits mostly inhibitors. 390,000 compounds, 1.2% hits. AID 588591
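Fluorescent replication assay: 50 nM final substrate added after a 15 min room-temperature compound preincubation with 10 nM enzyme. Signal taken at 0 min and again at 10 min.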
WRN inhibitor – blocks human WRN helicase; Q14191; WRN helicase unwinding, fluorescent forked duplex, kinetic; Potency, µM (top dose mostly 114 µM), actives largely listed as inhibitors; 360,000 compounds, 0.46% hits; note: nearly all actives have a fitted effect of over 55% in size
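WRN at 20 nM final preincubated with compound 15 min at room temperature; reaction started with 100 nM fluorophore/quencher forked duplex oligonucleotide and 2 mM ATP final. Unwinding followed kinetically by red fluorescence (ex 525, em 598 nm).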
FEN1 inhibitor – blocks human flap endonuclease 1; Potency, µM (titrated, usually from 114 µM), usual class: inhibitors; 390,000 compounds, 0.35% hits; Recombinant FEN1 flap cleavage, fluorescence, 15 min; P39748; note: nearly all actives have a fitted effect of over 65% in size
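Quantitative HTS format: each compound was titrated, incubated with 10 nM nuclease for 15 min at room temperature, then challenged with flap substrate at 50 nM final. Signal change over 15 min gave concentration–effect curves.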
Pol beta inh – blocks human DNA polymerase beta activity; 340,000 compounds, 1.3% hits; Pol beta primer extension/strand displacement, fluorescence kinetic; Potency, µM (top dose mostly 114 µM), most hits filed as inhibitors; AID 485314
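10 nM enzyme + cpd, 15 min RT; start with substrate 50 nM final; read 0 min and after 10 min RT. Corrected, normalized data; 4-parameter Hill curve fit.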
POLK inh – blocks human DNA polymerase kappa activity | Potency, µM (top dose mostly 107 µM), hits mostly inhibitors | Q9UBT6 | 400,000 compounds, 0.53% hits | purified Pol kappa, fluorescent DNA synthesis assay, 10 min
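First, compounds were pin-transferred onto 10 nM Pol kappa. After 15 min at room temperature, substrate was added to 50 nM final. Fluorescence was then measured kinetically at 0 and 10 min.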
Each line names hits and unclear results; the compound was inactive in the other large screens; ! = not active in a repeat. Calls come from the whole dose curve; as a rule, active = well fitted curve in the direction sought with a large enough effect; inconclusive = small, poorly fitted or top-dose-only effect, or another doubt; inactive = no such curve, though single readings can be large; an effect the other way counts as inactive or inconclusive.

Cc1ccc(S(=O)(=O)c2cn(Cc3ccccc3)c3cc(N4CCCC4)c(F)cc3c2=O)cc1C	none (no result: WRN inhibitor)
Cc1cn(C2CC3OCC(NC(=O)C(NC(=O)OC(C)(C)C)C(C)OCc4ccccc4)C3O2)c(=O)[nH]c1=O (stereo not given)	none (no result: Pol eta inh, WRN inhibitor, Pol beta inh)
CC1(C)C(=O)Nc2ccccc2N1C(=O)COC(=O)c1cccs1	Pol iota inh inconclusive, Pol eta inh 25µM, POLK inh inconclusive (no result: Pol beta inh)
Cn1c(NCc2ccccc2F)nc2ccccc21	Pol iota inh inconclusive, Pol beta inh inconclusive (no result: WRN inhibitor)
COc1ccc(/C=C2\SC(=S)N(CCCC(=O)Nc3ccccc3C(=O)O)C2=O)cc1OC	Pol iota inh inconclusive, Pol eta inh 89.1µM
N/C(=N\OS(=O)(=O)c1ccc2ccccc2c1)c1ccncc1	none
Nc1cc2c3c(cccc3c1)C(=O)N(CCN1CCCC1)C2=O	Pol iota inh 35.5µM, FEN1 inhibitor 25.1µM, Pol beta inh 25.1µM
CC(C)(C)c1nnc2sc(SC/C(O)=C(\C#N)c3nc4ccccc4[nH]3)nn2c1=O	Pol eta inh 20µM, WRN inhibitor inconclusive
CCc1nnc2c(Nc3ccc(Br)c(C)c3)nc3ccccc3n12	Pol beta inh inconclusive (no result: WRN inhibitor)
COc1ccc(NC(=O)C2=CC(c3cccs3)=NS(=O)(=O)N2C)cc1	Pol beta inh 32µM!
COc1cccc(C(C[N+](=O)[O-])c2c(C)[nH]n(-c3ccccc3)c2=O)c1 (stereo not given)	Pol iota inh 2.51µM
O=C(CCc1ccc(O)cc1)c1c(O)cc(O)cc1O	FEN1 inhibitor inconclusive, Pol beta inh 7.08µM, POLK inh inconclusive
Cn1c(-c2ccc3nc(N)sc3c2)nc2cc(N)ccc21	Pol iota inh 32µM, Pol eta inh inconclusive, WRN inhibitor inconclusive, FEN1 inhibitor 56µM, Pol beta inh 20µM, POLK inh 71µM
COc1cc(NC(=O)c2cnc(N)s2)cc(C(=O)Nc2cccc(C(F)(F)F)c2)c1	Pol iota inh 2.24µM, FEN1 inhibitor 56.2µM
CCOc1cc2c(C#N)c(N3CCCC3)nc(N)c2c(N)n1	none (no result: Pol beta inh)
COc1ccc(C(=O)O)cc1NC(=S)NC(=O)c1ccc(-c2ccc(Cl)cc2)o1	Pol iota inh inconclusive, Pol eta inh 20µM
COc1cccc(CNC(=O)CCc2c(C)c3cc4c(C)coc4c(C)c3oc2=O)c1	Pol iota inh inconclusive, Pol eta inh inconclusive, Pol beta inh 25µM (no result: WRN inhibitor)
Cc1cnc(C(=O)OCC(=O)c2csc(N3CCCCC3)n2)cn1	Pol iota inh inconclusive, Pol eta inh 25µM, WRN inhibitor inconclusive, Pol beta inh 45µM
N#CCCn1c(=O)c(-c2ccc(Cl)cc2)nc2cnc(OCc3ccccc3)nc21	none (no result: Pol iota inh, Pol eta inh, WRN inhibitor, FEN1 inhibitor, Pol beta inh)
COc1cccc(C(=O)Nc2nnc(S(=O)(=O)N3CCCc4ccccc43)s2)c1	Pol eta inh 50µM (no result: WRN inhibitor)
CCCCNC(=O)NS(=O)(=O)c1ccc(C(=O)O)cc1	none (no result: Pol iota inh, Pol eta inh, WRN inhibitor, FEN1 inhibitor, Pol beta inh)
Cc1ccc(S(=O)(=O)/N=C2/NC(=O)/C(=C/c3cccnc3)S2)cc1	Pol iota inh inconclusive, Pol eta inh inconclusive, WRN inhibitor inconclusive, Pol beta inh inconclusive
CCC(c1ccc(O)c(O)c1)C(CC)c1ccc(O)c(O)c1 (stereo not given)	Pol iota inh 18µM, Pol eta inh 79µM, WRN inhibitor inconclusive, FEN1 inhibitor inconclusive, POLK inh 50µM (no result: Pol beta inh)
CCCC[n+]1ccn(-c2nc3ccccc3nc2[N-]S(=O)(=O)c2cccs2)c1	Pol beta inh 18µM
COc1ccc(OC)c(CNC(=O)Cn2nc(C)c3nn(-c4ccc(Cl)cc4)c(C)c3c2=O)c1	none (no result: WRN inhibitor)
COc1cccc(CNC(=O)Nc2cc(C(=O)NCc3cccc(F)c3)ccc2N2CCCC2)c1	none (no result: WRN inhibitor)
CCOc1ccc(C(c2c(C)[nH]n(-c3ccccc3)c2=O)c2c(C)[nH]n(-c3ccccc3)c2=O)cc1OC	Pol iota inh 0.708µM, FEN1 inhibitor inconclusive (no result: WRN inhibitor)
O=C(CSc1ncnc2scc(-c3ccccc3)c12)N1CCN(Cc2ccc3c(c2)OCO3)CC1	Pol iota inh inconclusive, Pol eta inh inconclusive, Pol beta inh 15.8µM
N#CC1=C(N)N2C(=C(C#N)C1c1cccc(Br)c1)Nc1ccccc12 (stereo not given)	none
O[C@@H]1Cc2ccccc2O[C@H]1c1ccccc1	none (no result: Pol beta inh)
COc1ccc(C(=O)C(=O)N2CCC(c3ccccc3)CC2)cn1	none (no result: Pol iota inh, Pol eta inh, FEN1 inhibitor, Pol beta inh, POLK inh)
